{
  "source": "PubChem BioAssay AID1209",
  "about": "(Sanford-Burnham Center for Chemical Genomics, 2008)",
  "note": "Screen size: about 190,000 compounds; about 810 (0.43%) were called active. No stated cut-off is given here; in the data, active means inhibition above about 50%; inactive means the rest. The entries come from a sample that favours actives as a whole.",
  "data": [
    {"target": "Mannose-6-phosphate isomerase (Homo sapiens) (UniProt P34949)", "sequence (P34949 whole entry, looked up)": "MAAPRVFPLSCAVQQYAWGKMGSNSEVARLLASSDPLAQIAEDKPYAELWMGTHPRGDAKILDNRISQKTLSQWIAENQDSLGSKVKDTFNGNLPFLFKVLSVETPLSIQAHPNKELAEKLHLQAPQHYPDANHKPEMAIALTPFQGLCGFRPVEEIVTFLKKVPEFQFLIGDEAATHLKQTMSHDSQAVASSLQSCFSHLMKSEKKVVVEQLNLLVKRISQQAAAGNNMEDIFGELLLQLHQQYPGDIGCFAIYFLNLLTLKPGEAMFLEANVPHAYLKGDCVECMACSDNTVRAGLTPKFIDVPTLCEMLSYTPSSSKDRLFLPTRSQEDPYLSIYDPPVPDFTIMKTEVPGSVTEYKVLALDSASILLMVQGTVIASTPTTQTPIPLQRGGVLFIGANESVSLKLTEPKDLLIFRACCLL", "experiment": "inhibitors of human PMI, primary screen, biochemical, fluorescence intensity, coupled assay (AID 1209);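 further: plate controls were DMSO vehicle for no effect and wells lacking substrate for full effect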", "conditions": "purified PMI enzyme, at 20 µM, hits give high values", "values": [
      {"compound": "NC(=S)Nn1c(CCC(=O)O)ccc1-c1ccccc1", "inhibition": "14.4% (inactive)"},
      {"compound": "COC(=O)c1cc(=O)nc2sc(-c3cccs3)nn12", "inhibition": "7.5% (inactive)"},
      {"compound": "CC(=O)Nc1c(O)nc(SCC(=O)Nc2sc3c(c2C#N)CCCCCC3)[nH]c1=O", "inhibition": "1.2% (inactive)"},
      {"compound": "COc1ccc(-c2[nH]c3ccccc3c2SCCNC(=O)c2ccccc2)cc1", "inhibition": "7.4% (inactive)"},
      {"compound": "O=C(c1ccc(C(=O)N2CCCc3ccccc32)s1)N1CCCc2ccccc21", "inhibition": "-2.1% (inactive)"},
      {"compound": "COc1ccc(C(=O)NC(C)c2ccccc2)cc1Br", "note": "(configuration not stated)", "inhibition": "3.2% (inactive)"},
      {"compound": "CC(C)c1ccc(C2CC(=O)N3CN(Cc4ccco4)CSC3=C2C#N)cc1", "note": "(configuration not stated)", "inhibition": "52.6% (active)"},
      {"compound": "CCOC(=O)c1c(C)oc2c1c(C(c1cccnc1)N1CCN(C)CC1)c(O)c1ccccc12", "note": "(configuration not stated)", "inhibition": "35.1% (inactive)"},
      {"compound": "CC(=O)C1=C(c2ccc(Br)cc2)C(=O)c2ccccc2C1=O", "inhibition": "80.3% (active)"},
      {"compound": "O=S(=O)(NCCNS(=O)(=O)c1cccs1)c1cccs1", "inhibition": "-15.3% (inactive)"},
      {"compound": "COCCNC(=S)Nc1cc(S(=O)(=O)N2CCOCC2)ccc1N1CCCCC1", "inhibition": "63.1% (active)"},
      {"compound": "O=Cc1cn(-c2ccc(F)cc2)c2ccccc12", "inhibition": "4.3% (inactive)"},
      {"compound": "O=C(O)c1ccc(-c2nc(-c3ccc(Cl)c(Cl)c3)cs2)cc1", "inhibition": "-3.3% (inactive)"},
      {"compound": "CCOC(=O)c1ccc(N=c2scc(C)n2CC)cc1", "inhibition": "-8.8% (inactive)"},
      {"compound": "Cc1ccc(C(=O)CC2(O)C(=O)N(C)c3ccccc32)s1", "note": "(configuration not stated)", "inhibition": "8.1% (inactive)"},
      {"compound": "Cc1ccc(OCC(=O)NCc2ccccc2)c([N+](=O)[O-])n1", "inhibition": "20.4% (inactive)"},
      {"compound": "Fc1ccc(COc2ccc(/C=N/n3cnnc3)cc2)cc1", "inhibition": "-3.3% (inactive)"},
      {"compound": "O=C(NCc1cccs1)c1cccc(Nc2nc3ccc(Br)cc3[nH]2)c1", "inhibition": "15.4% (inactive)"},
      {"compound": "COc1ccc(NC(=S)Nc2cccc3cnccc23)cc1", "inhibition": "64.2% (active)"},
      {"compound": "Cc1ccc(NC(=S)Nc2ccc3nc(-c4ccccn4)c(-c4ccccn4)nc3c2)cc1C", "inhibition": "76.2% (active)"},
      {"compound": "COc1ccc(N2CSC3=C(C#N)C(c4ccc(OC)c(OC)c4)CC(=O)N3C2)c(OC)c1", "note": "(configuration not stated)", "inhibition": "39.1% (inactive)"},
      {"compound": "COc1ccc(C(=O)CCC(C)(C)[N+](=O)[O-])cc1", "inhibition": "-6.3% (inactive)"},
      {"compound": "COC(=O)Cc1c(C)nc2nc(-c3ccco3)[nH]n2c1=O", "inhibition": "-34.2% (inactive)"},
      {"compound": "CC(=O)N1C(=O)/C(=C2\\SC(=S)N(c3c(C)n(C)n(-c4ccccc4)c3=O)C2=O)c2ccccc21", "inhibition": "64.9% (active)"},
      {"compound": "CCC(C)(C)NC(=O)C(OC(=O)c1ccco1)c1ccccc1OC", "note": "(configuration not stated)", "inhibition": "14.2% (inactive)"},
      {"compound": "CCCNC(=O)c1ccccc1NC(=O)c1ccccc1SC", "inhibition": "0.3% (inactive)"},
      {"compound": "O=C(CN1CCCc2ccccc21)NCc1ccccc1Cl", "inhibition": "-13.5% (inactive)"},
      {"compound": "CCO[C@H]1OC(C(=O)N2CCN(Cc3ccc4c(c3)OCO4)CC2)=C[C@@H](c2ccccc2)[C@@H]1CCCO", "inhibition": "7.5% (inactive)"},
      {"compound": "CCOC(=O)Cc1csc(NC(=O)NC2(C(F)(F)F)Oc3ccc(Cl)cc3O2)n1", "note": "(configuration not stated)", "inhibition": "51.8% (active)"},
      {"compound": "O=C(Cc1ccc(Cl)cc1)Nc1cccc(S(=O)(=O)Nc2ccccc2F)c1", "inhibition": "23.4% (inactive)"},
      {"compound": "COc1ccc2c(C)c(Cl)c(=O)oc2c1", "inhibition": "3.5% (inactive)"},
      {"compound": "Cc1ccc(NC(=O)C2CCN(S(=O)(=O)c3c(C)noc3/C=C/c3ccco3)CC2)nc1", "inhibition": "9.1% (inactive)"},
      {"compound": "Cc1ccc(NC(=O)CSc2n[nH]c(-c3ccco3)n2)c(C)c1", "inhibition": "-4% (inactive)"},
      {"compound": "CCN1C(=O)c2cccc3c(NC(=O)C(C)(C)C)ccc1c23", "inhibition": "13.8% (inactive)"},
      {"compound": "COc1cc(/C=C/C(=O)CC(=O)/C=C/c2ccc(O)c(OC)c2)ccc1O", "inhibition": "5.3% (inactive)"},
      {"compound": "Cc1cc(N)n(-c2ccccc2C)n1", "inhibition": "11.2% (inactive)"},
      {"compound": "Cc1c([N+](=O)[O-])ccc(S(=O)(=O)N2CCC(C(N)=O)CC2)c1C", "inhibition": "10.6% (inactive)"},
      {"compound": "O=C(Nc1ccccc1NS(=O)(=O)c1ccc(F)cc1)C1CCCC1", "inhibition": "-1.7% (inactive)"},
      {"compound": "Cc1cccc(-n2c(=O)c3c4c(sc3n3c(=S)[nH]nc23)CCC4)c1", "inhibition": "-0.7% (inactive)"},
      {"compound": "Cc1cccc(NC(=O)CC2S/C(=N/c3nccs3)N(C)C2=O)c1", "note": "(configuration not stated)", "inhibition": "-1.9% (inactive)"},
      {"compound": "Cc1ccc(NC(=S)N(CCCN2CCC(C)CC2)Cc2ccco2)cc1C", "inhibition": "-3.2% (inactive)"},
      {"compound": "CCc1ccc(NC(=O)c2ccccc2SC)cc1", "inhibition": "7.2% (inactive)"},
      {"compound": "NC(=O)c1c(NC(=S)Nc2ccc(F)cc2)sc2c1CCCC2", "inhibition": "18.7% (inactive)"},
      {"compound": "C/C(=N\\NC(=O)C(c1ccccc1)c1ccccc1)c1ccccn1", "inhibition": "-5% (inactive)"},
      {"compound": "CCC1CCCCN1C(=O)COc1cccc2c1CCN(C)C2=O", "note": "(configuration not stated)", "inhibition": "-3.6% (inactive)"},
      {"compound": "COc1cc2c(C#N)c(N3CCN(C)CC3)nc(N)c2c(N)n1", "inhibition": "42.5% (inactive)"},
      {"compound": "CC1(C)Cc2c(c(N3CCCC3)nc3sc4c(N5CCN(CCO)CC5)ncnc4c23)CO1", "inhibition": "-22.8% (inactive)"},
      {"compound": "CC(C)c1nc(SCC(=O)c2ccccc2)c2c(=O)n(C)c(=O)n(C)c2n1", "inhibition": "5.8% (inactive)"},
      {"compound": "CCN(C(=O)CSc1nnc(Cn2nnc3ccccc32)o1)c1nc(C)cs1", "inhibition": "9.1% (inactive)"},
      {"compound": "COc1ccc(CCC(=O)NNC(=S)Nc2cccc(C(C)=O)c2)cc1", "inhibition": "1.2% (inactive)"},
      {"compound": "COc1ccc(-n2nc([N+](=O)[O-])c(=NCCc3ccccc3)n2O)cc1", "inhibition": "10% (inactive)"},
      {"compound": "Nn1c(COc2ccc(Cl)cc2)n[nH]c1=S", "inhibition": "12% (inactive)"},
      {"compound": "O=c1cc(-c2ccccc2)c2ccccc2[nH]1", "inhibition": "9.9% (inactive)"},
      {"compound": "CC1=C(C)/C(=N/OC(=O)c2cccc([N+](=O)[O-])c2)C=CC1=O", "inhibition": "4.4% (inactive)"},
      {"compound": "CCN(C(=S)Nc1cccnc1)c1cccc2ccccc12", "inhibition": "61.2% (active)"},
      {"compound": "Cc1cc(-c2nsc(=O)o2)c(S(C)(=O)=O)s1", "inhibition": "53.2% (active)"},
      {"compound": "CC(C)(O)C1Cc2cc(/C=C/C(=O)O)c(O)cc2O1", "note": "(configuration not stated)", "inhibition": "94.4% (active)"}
    ]}
  ]
}
